Measurements from PubChem BioAssay (NCATS).
The source made the active and inactive calls. Calls follow the shape of the dose curve; as a rule, active = well fitted inhibition curve with a large enough effect; inconclusive = small, poorly fitted or top-dose-only effect; inactive = flat fitted curve, though single readings scatter.

target: DNA dC->dU-editing enzyme APOBEC-3G (Homo sapiens) (UniProt Q9HC16); experiment: qHTS for inhibitors of Vif-A3G interactions: Validation (AID 588379); conditions: Vif-A3G protein interaction assay; series mostly up to 46.1 µM
Sequence (Q9HC16 whole entry, looked up): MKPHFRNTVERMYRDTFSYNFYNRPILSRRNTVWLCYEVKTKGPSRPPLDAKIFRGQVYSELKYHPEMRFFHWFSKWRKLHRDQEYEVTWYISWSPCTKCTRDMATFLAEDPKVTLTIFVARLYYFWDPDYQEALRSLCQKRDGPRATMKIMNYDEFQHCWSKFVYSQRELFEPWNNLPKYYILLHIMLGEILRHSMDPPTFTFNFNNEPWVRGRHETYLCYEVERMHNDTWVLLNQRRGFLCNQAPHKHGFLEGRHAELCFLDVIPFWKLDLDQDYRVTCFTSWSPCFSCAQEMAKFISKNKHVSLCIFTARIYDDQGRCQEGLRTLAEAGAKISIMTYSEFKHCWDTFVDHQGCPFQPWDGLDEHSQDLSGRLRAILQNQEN
Text: The recent discovery and characterization of host restriction factors, which provide a potent defense to invading retroviruses, has provided new targets for antiviral drug development. APOBEC3G (A3G) and APOBEC3F (A3F) are potent cytidine deaminases that block HIV-1 replication; HIV-1 expresses the Vif protein, which counteracts A3G and A3F by binding to them and inducing their proteasomal degradation.
The Vif-A3G and Vif-A3F interactions provide two potential targets for development of small molecules which can interfere with the ability of Vif to degrade A3G or A3F. […] To identify inhibitors that can interfere with Vif mediated degradation of A3G and A3F, we have developed Hela cell lines that stably express A3G or A3F tagged with eYFP at the C-terminal end (A3G-eYFP or A3F-eYFP, respectively) and Vif. In the absence of an inhibitor, Vif induces degradation of A3G-eYFP and A3F-eYFP, and the cells are not fluorescent. In the presence of an inhibitor, it is expected that Vif will be unable to degrade A3G-eYFP and/or A3F-eYFP, resulting in an increase in yellow fluorescence. In this assays Vif A3G was screened against the Molecular Library Small Molecile Repository (MLSMR).
NIH Chemical Genomics Center [NCGC]
NIH Molecular Libraries Probe Centers Network [MLPCN]
Assay Submitter (PI): Vinay Pathak, National Cancer Institute
5 uL of 700 cells/well of A3G-YFP cells are dispensed into black, clear bottom plates. The plates are incubated overnight at 37 deg C. 23 nL of compounds are added by pintool. The plates are incubated overnight at 37 deg C and then read on the TTP Acumen (Ex 488/ Em 500-530).

SMILES	outcome
CN(C)CC/C=C1\c2ccccc2COc2ccccc21	inactive
COc1ccc2c(c1OC)C(=O)O[C@@H]2[C@H]1c2c(cc3c(c2OC)OCO3)CCN1C	inactive
CCN(CC)CCOCCOC(=O)C1(c2ccccc2)CCCC1	inactive
c1cc(CN2CCCCC2)cc(OCCCNc2nc3ccccc3s2)c1	inactive
NC(N)=NC(=O)Cc1c(Cl)cccc1Cl	inactive
CCCCNc1c(C(=O)OCC)c(C)nc2c1cnn2CC	inactive
Cc1scc2c1N(C(=O)CN1CCN(C)CC1)c1ccccc1NC2=O	inactive
CN(C(=O)CCCOc1ccc2[nH]c(=O)ccc2c1)C1CCCCC1	inactive
CCCN1C[C@H](CSC)C[C@@H]2c3cccc4[nH]cc(c34)C[C@H]21	inactive
c1cnc(N2CCN(Cc3ccc4c(c3)OCO4)CC2)nc1	inactive
CCOC(=O)c1cnc2c(cnn2CC)c1NN=C(C)C	inactive
CCCCCCCC/C=C\CCCCCCCC(=O)NCc1ccc(O)c(OC)c1	inactive
COc1ccc([C@@H]2Sc3ccccc3N(CCN(C)C)C(=O)[C@@H]2OC(C)=O)cc1	inactive
CCn1nc(C(=O)O)c(=O)c2cc3c(cc21)OCO3	inactive
CN1CCN(CC(=O)N2c3ccccc3C(=O)Nc3cccnc32)CC1	inactive
COc1ccc(CN(CCN(C)C)c2ccccn2)cc1	inactive
CN/C(=C\[N+](=O)[O-])NCCSCc1ccc(CN(C)C)o1	inactive
Cc1ccc(=O)n(-c2ccccc2)c1	inactive
COc1cc(Cc2cnc(N)nc2N)cc(OC)c1OC	inactive
COc1cc(C(=O)OCCCN2CCCN(CCCOC(=O)c3cc(OC)c(OC)c(OC)c3)CC2)cc(OC)c1OC	inactive
CN=C(NC#N)NCCSCc1nc[nH]c1C	inactive
CCN1CCC[C@H]1CNC(=O)c1c(O)c(Cl)cc(Cl)c1OC	inactive
N[C@@H](COP(=O)(O)O)C(=O)O	inactive
CCCOc1ccccc1-c1nc2n[nH]nc2c(=O)[nH]1	inactive
CC1=NS(=O)(=O)c2cc(Cl)ccc2N1	inactive
O=C1CC2(CCCC2)CC(=O)N1CCCCN1CCN(c2ncccn2)CC1	inactive
FC(F)(F)c1ccccc1-n1ccnc1	inactive
O=c1[nH]c(=O)n([C@H]2C[C@H](O)[C@@H](CO)O2)cc1Br	inactive
Brc1c(NC2=NCCN2)ccc2nccnc12	inactive
